Screening data: PubChem BioAssay, National Center for Advancing Translational Sciences (NCATS)
A selection: hits, their analogues and other compounds. The true share with any hit is near 12%.
BAZ2B block: BAZ2B (human) inhibition; Q9UIF8; hit rate 4.4% among 360,000; AlphaScreen BAZ2B-H3K14Ac peptide displacement; Potency, µM (highest dose often 114 µM), inactives show top-dose activity change, negative = inhibition, usual class: inhibitors; further: on the % scale 0 is the no-effect control and ±100 the full control effect; nearly all actives have a fitted effect of over 60% in size
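Multi-concentration screen (max 110 uM) measuring displacement of acetylated histone H3 peptide from BAZ2B by AlphaScreen, using 50 nM protein, 50 nM peptide and 10 ug/mL streptavidin donor plus Ni-chelate acceptor beads.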
G9a inh: G9a (human) methyltransferase inhibition; Q96KQ7; Potency, µM (series often up to 102 µM), inactives show top-dose activity, negative = inhibition, most hits filed as inhibitors; G9a H3K9 monomethylation, AlphaScreen, 2 h; AID 504332; hit rate 8.8% among 350,000; further: on the % scale 0 is the no-effect control and ±100 the full control effect; nearly all actives have a fitted effect of over 75% in size
Target sequence (Q96KQ7 913-1193 limits assumed): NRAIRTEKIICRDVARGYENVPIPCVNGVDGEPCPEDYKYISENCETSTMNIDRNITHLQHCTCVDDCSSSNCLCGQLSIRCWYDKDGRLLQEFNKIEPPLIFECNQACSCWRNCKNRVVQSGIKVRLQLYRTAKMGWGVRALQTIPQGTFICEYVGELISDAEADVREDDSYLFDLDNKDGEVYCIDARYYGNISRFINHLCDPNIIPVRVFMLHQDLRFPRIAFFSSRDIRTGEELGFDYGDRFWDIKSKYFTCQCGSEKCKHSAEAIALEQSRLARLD
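Step 1: enzyme (final 20 nM) with compound, 15 min RT. Step 2: substrate peptide 500 nM and SAM 20 uM, 2 h RT. Step 3: anti-H3K9me1 antibody and AlphaScreen beads, 10 min, then plate read.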
Sfp inh: inhibitors of Bacillus subtilis Sfp phosphopantetheinyl transferase. Biochemical Sfp PPTase activity, qHTS. Potency, µM, for the others: largest response in the series, negative = inhibition, most hits filed as inhibitors. hit rate 3.5% among 310,000. Q9F4F7. AID 1490;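 further: the enzyme is Sfp with the accession as filed and its product quenches rhodamine fluorescence; 0% = enzyme reaction without inhibitor and -100% = no enzyme wells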
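Buffer: 50 mM Hepes-Na pH 7.6, 10 mM MgCl2, 0.01% Nonidet P-40, 0.01% BSA. Enzyme 15 nM, pre-exposed to compound 15 min; substrates then added and fluorescence change tracked over 30 min.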
HP1b binding inh: inhibitors of HP1-beta chromodomain binding to methylated histone tails; P83916; AlphaScreen HP1-beta / biotin-H3K9me3 peptide binding; Potency, µM (highest dose often 114 µM), inactives show at the top dose activity change, negative = inhibition, actives largely listed as inhibitors; hit rate 0.56% among 390,000; further: nearly all actives have a fitted effect of over 70% in size
Target sequence (P83916 whole entry, looked up): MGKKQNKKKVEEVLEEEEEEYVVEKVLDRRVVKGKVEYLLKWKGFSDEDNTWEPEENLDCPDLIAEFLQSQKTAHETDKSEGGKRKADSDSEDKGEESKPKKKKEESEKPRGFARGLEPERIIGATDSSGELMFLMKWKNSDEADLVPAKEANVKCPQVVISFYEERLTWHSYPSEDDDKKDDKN
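AlphaScreen: HP1-beta (50 nM) preformed 30 min with biotin-H3(1-18)K9me3 peptide (50 nM) in PBS pH 7.4, 0.01% Tween-20. Compound added for 30 min at RT, then streptavidin donor/nickel chelate acceptor beads (10 ug/mL) for 30 min.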
JMJD2A Tudor inh: inhibitors of human JMJD2A Tudor domain; Potency, µM (highest dose often 114 µM), for the others: at the highest dose activity change, negative = inhibition, hits mostly inhibitors; O75164; AID 504339; hit rate 4.4% among 390,000; AlphaScreen JMJD2A-Tudor / H3K4me3 peptide binding; further: on the % scale 0 is the no-effect control and ±100 the full control effect; nearly all actives have a fitted effect of over 50% in size
L3MBTL1 inh: blocks human L3MBTL1; AID 485360; AlphaScreen L3MBTL1–H3K9me1 peptide binding; Potency, µM (highest dose often 57.1 µM), for the others: at the highest dose activity, negative = inhibition, most hits filed as inhibitors; hit rate 0.66% among 230,000; further: on the % scale 0 is the no-effect control and ±100 the full control effect; nearly all actives have a fitted effect of over 60% in size
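L3MBTL1 (50 nM) pre-complexed 30 min with biotinylated H3(1-15)K9me1 peptide (75 nM), then compounds added for 30 min at room temperature; AlphaScreen streptavidin donor/nickel chelate acceptor beads (10 ug/mL final) read after 30 min dark incubation.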
* hit, by the source's call; ! = not active in a repeat; [ ] = another dose, or the depositor's remark. The call rests on the fitted dose curve; in most records, active means well fitted curve in the direction sought with a large enough effect; inconclusive means small, poorly fitted or top-dose-only effect, or another doubt; inactive means no such curve, though single readings can be large; an effect the other way counts as inactive or inconclusive. Potency means the concentration at half of the fitted maximal effect.

Cc1[nH]c2ccccc2c1C(c1ccncc1)N1CCN(c2ccc(F)cc2)CC1 (stereo not given) was read as BAZ2B block inconclusive, G9a inh inconclusive, Sfp inh 9%, HP1b binding inh -22%, JMJD2A Tudor inh inconclusive and L3MBTL1 inh -18%.
CC1=C(c2ccc(C)c(C)c2)S(=O)(=O)N(Cc2ccc(C(=O)Nc3cc(F)ccc3F)cc2)C1=O was read as BAZ2B block -8%, G9a inh -4%[59 µM], HP1b binding inh -5% and JMJD2A Tudor inh -2%.
Cc1ccccc1CN1CCN(C(=O)c2cc(-c3ccncc3)nc3ccccc23)CC1 was read as BAZ2B block inconclusive, G9a inh 35µM*, Sfp inh inconclusive, HP1b binding inh -13% and JMJD2A Tudor inh inconclusive.
O=C(Nc1ccc(N2CCOCC2)cc1)C1CCCCC1 was read as BAZ2B block 1%, G9a inh -29%[59 µM], Sfp inh 14%, HP1b binding inh 12% and JMJD2A Tudor inh -7%.
O=C(c1cc(Br)c(Br)s1)N1CCOCC1 was read as BAZ2B block 7%, G9a inh 1%[12.7 µM], HP1b binding inh 22%, JMJD2A Tudor inh -8% and L3MBTL1 inh 13%.
For CCN(CC)c1ccc(SS(=O)(=O)O)cc1 the results were BAZ2B block inconclusive, G9a inh 5µM*, Sfp inh 45µM*, HP1b binding inh -22%, JMJD2A Tudor inh 56µM* and L3MBTL1 inh inconclusive.
Cc1nn(CC(=O)Nc2ccccc2C(F)(F)F)c(=O)c2cccn12 was read as BAZ2B block 22µM*!, G9a inh 3.2µM*!, Sfp inh 13%, HP1b binding inh inconclusive and JMJD2A Tudor inh 8.9µM*!.
Screening Cc1cccc(NC(=O)C(=O)C2C(=O)Nc3ccccc32)c1 (stereo not given) returned BAZ2B block -13%, G9a inh 45µM*, Sfp inh 13%, HP1b binding inh 29%, JMJD2A Tudor inh -35% and L3MBTL1 inh -1%.
`Cn1c(=O)c2c(c3ccccc31)OC(=O)CC2c1ccc(C(F)(F)F)cc1` (stereo not given) gave BAZ2B block -5%, G9a inh -3%[59 µM], HP1b binding inh 33% and JMJD2A Tudor inh 1%.
`CSc1nc(-c2ccccc2)nc(N)c1C(C)=O` gave BAZ2B block -3%, G9a inh inconclusive and Sfp inh -7%.
`CCCCCCc1cc2cc(-c3cn4c(n3)sc3cc(OC)ccc34)c(=O)oc2cc1O` gave BAZ2B block 3%, G9a inh -17%[59 µM], HP1b binding inh 32% and JMJD2A Tudor inh -23%.
Cc1cccc(C(=O)Nc2nnc(-c3ccco3)o2)c1 was read as BAZ2B block 45µM*, G9a inh 5%, Sfp inh 13%, HP1b binding inh 35%, JMJD2A Tudor inh inconclusive and L3MBTL1 inh 4%.
`Cn1c(=O)n(C)c2cc(N3CCCCC3)c(NC(=O)c3ccc(Cl)cc3)cc21` gave BAZ2B block inconclusive, G9a inh -34%[59 µM], HP1b binding inh 24% and JMJD2A Tudor inh -12%.
Screening O=C(NNS(=O)(=O)c1ccc([N+](=O)[O-])cc1)c1ccc([N+](=O)[O-])cc1 returned BAZ2B block -19%, G9a inh 17%[2.33 µM], Sfp inh 2%, HP1b binding inh inconclusive and JMJD2A Tudor inh 1.3µM*.
For Cc1ccc(O)c(CO)n1 the results were BAZ2B block 5%, G9a inh 11%, Sfp inh 3%, HP1b binding inh -4%, JMJD2A Tudor inh -10% and L3MBTL1 inh 8%.
Cc1ccc2cccc(NC(=S)NC(=O)c3ccn(C)n3)c2n1 was read as BAZ2B block -5%, G9a inh inconclusive, Sfp inh -2%, HP1b binding inh inconclusive, JMJD2A Tudor inh -27% and L3MBTL1 inh -4%.
`COc1cccc(C(=O)N2CCN(C3CCN(Cc4ccccc4)CC3)CC2)c1` gave BAZ2B block 28µM*, G9a inh 8.9µM* and Sfp inh inconclusive.
Oc1ccc(C[C@@H]2CNCCN2CC2CCCCC2)cc1 was read as BAZ2B block -2%, G9a inh -4%[2.33 µM], HP1b binding inh 29%, JMJD2A Tudor inh -24% and L3MBTL1 inh 2%.
Cc1cc(C)cc(NC(=O)C2CCCN2S(=O)(=O)c2ccc3nc(-c4ccccc4)[nH]c3c2)c1 (stereo not given) was read as BAZ2B block 79µM*, G9a inh inconclusive, HP1b binding inh 7% and JMJD2A Tudor inh inconclusive.
For COc1ccc(CN(Cc2ccccc2)C(=O)c2ccncc2)cc1COc1ccc(NC(C)=O)cc1 the results were HP1b binding inh 6% and JMJD2A Tudor inh inconclusive.
For Cc1ccc(NCN2C(=O)C3C4CCC(C4)C3C2=O)cc1 (stereo not given) the results were BAZ2B block 3%, G9a inh -3% and Sfp inh 1%.
`COc1ccc(NC(=O)N(CCC(C)C)C(C)c2cccs2)c(OC)c1` (stereo not given) gave BAZ2B block -17%, G9a inh inconclusive, HP1b binding inh 26% and JMJD2A Tudor inh inconclusive.
O=C(NCC1COc2ccccc2O1)c1c[nH]c2ccc(S(=O)(=O)N3CCOCC3)cc2c1=O (stereo not given) was read as BAZ2B block 9%, G9a inh inconclusive, Sfp inh 16%, HP1b binding inh 13%, JMJD2A Tudor inh -14% and L3MBTL1 inh -5%.
Screening O=C(CN1CCN(Cc2ccccc2)CC1)NNC(=O)c1ccc(Cl)cc1 returned BAZ2B block 13%, G9a inh 50µM*, HP1b binding inh 17%, JMJD2A Tudor inh -6% and L3MBTL1 inh 4%.
CCCn1c2ccc(F)cc2c2nnc(NN)nc21 was read as BAZ2B block -28%, G9a inh 50µM*, Sfp inh -19%, HP1b binding inh 16%, JMJD2A Tudor inh -29% and L3MBTL1 inh -9%.
O=C(CSc1nnc(-c2ccc(O)cc2)o1)c1ccc(Br)cc1 was read as BAZ2B block 5%, G9a inh -6%[59 µM], HP1b binding inh 17% and JMJD2A Tudor inh -7%.
`COC(=O)C1=C(C)N(CC(C)C)C(=O)C1` gave BAZ2B block 7%, G9a inh 40µM*, Sfp inh -10%, HP1b binding inh 28% and JMJD2A Tudor inh -6%.
O=C1NC(=O)/C(=C/c2ccco2)N1 was read as BAZ2B block 9%, G9a inh 6%[0.501 µM], HP1b binding inh 45%, JMJD2A Tudor inh -1% and L3MBTL1 inh 2%.
